Laboratory results: the supplement of paper PMC9117331

Experiments:
Details in all cases: 0.5 µM; time after treatment 48 h; PC9 signalome
PC9 [1] = assay: AKT reporter activity score (signed KS statistic vs DMSO) (signed KS statistic (-1 to 1)); higher = stronger activation of the pathway reporter relative to DMSO
PC9 [2] = assay: RAR reporter activity score (signed KS statistic vs DMSO) (signed KS statistic (-1 to 1)); higher = stronger activation of the pathway reporter relative to DMSO
PC9 [3] = assay: PKC reporter activity score (signed KS statistic vs DMSO) (signed KS statistic (-1 to 1)); higher = stronger activation of the pathway reporter relative to DMSO
PC9 [4] = assay: PKA reporter activity score (signed KS statistic vs DMSO) (signed KS statistic (-1 to 1)); higher = stronger activation of the pathway reporter relative to DMSO
PC9 [5] = assay: p38 reporter activity score (signed KS statistic vs DMSO) (signed KS statistic (-1 to 1)); higher = stronger activation of the pathway reporter relative to DMSO
PC9 [6] = assay: HIF reporter activity score (signed KS statistic vs DMSO) (signed KS statistic (-1 to 1)); higher = stronger activation of the pathway reporter relative to DMSO
PC9 [7] = assay: ERK reporter activity score (signed KS statistic vs DMSO) (signed KS statistic (-1 to 1)); higher = stronger activation of the pathway reporter relative to DMSO
PC9 [8] = assay: JNK reporter activity score (signed KS statistic vs DMSO) (signed KS statistic (-1 to 1)); higher = stronger activation of the pathway reporter relative to DMSO
PC9 [9] = assay: WNT reporter activity score (signed KS statistic vs DMSO) (signed KS statistic (-1 to 1)); higher = stronger activation of the pathway reporter relative to DMSO
PC9 [10] = assay: NFkB reporter activity score (signed KS statistic vs DMSO) (signed KS statistic (-1 to 1)); higher = stronger activation of the pathway reporter relative to DMSO
PC9 [11] = assay: YAP/TAZ reporter activity score (signed KS statistic vs DMSO) (signed KS statistic (-1 to 1)); higher = stronger activation of the pathway reporter relative to DMSO

Structure (SMILES) | AKT reporter activity score (PC9 [1]) | RAR reporter activity score (PC9 [2]) | PKC reporter activity score (PC9 [3]) | PKA reporter activity score (PC9 [4]) | p38 reporter activity score (PC9 [5]) | HIF reporter activity score (PC9 [6]) | ERK reporter activity score (PC9 [7]) | JNK reporter activity score (PC9 [8]) | WNT reporter activity score (PC9 [9]) | NFkB reporter activity score (PC9 [10]) | YAP/TAZ reporter activity score (PC9 [11])
CCN1CCN(Cc2ccc(Nc3ncc(F)c(-c4cc(F)c5nc(C)n(C(C)C)c5c4)n3)nc2)CC1 | -0.454 | 0.2 | 0.128 | -0.473 | -0.118 | 0.484 | 0.0461 | 0.34 | 0.767 | 0.239 | 0.183
Cc1c(NC(=O)OC[C@@H]2COCCN2)cn2ncnc(Nc3ccc4c(cnn4Cc4cccc(F)c4)c3)c12 | -0.228 | 0.182 | 0.0831 | 0.0553 | -0.0763 | -0.136 | -0.29 | -0.0881 | 0.0831 | 0.0753 | 0.0967
CN1CCN(c2nc(C3=C(c4c[nH]c5ccccc45)C(=O)NC3=O)c3ccccc3n2)CC1 [Sotrastaurin (AEB071)] | 0.195 | -0.104 | 0.0333 | 0.144 | 0.268 | 0.0348 | -0.0912 | 0.155 | 0.0742 | -0.26 | -0.0765
Cc1cc(C(=O)NOCCO)c(Nc2ccc(I)cc2F)n(C)c1=O | -0.0809 | 0.337 | 0.0992 | -0.257 | 0.108 | 0.0532 | -0.629 | 0.22 | 0.0922 | 0.224 | 0.448
Cc1nc(NC(=O)N2CCC[C@H]2C(N)=O)sc1-c1ccnc(C(C)(C)C(F)(F)F)c1 [Alpelisib (BYL719)] | -0.308 | 0.0272 | -0.0493 | -0.0979 | 0.131 | -0.123 | 0.0754 | -0.0947 | 0.0988 | 0.0495 | -0.125
Cn1c(=O)c(F)c(Nc2ccc(I)cc2F)c2c(=O)n(C[C@@H](O)CO)cnc21 | 0.104 | 0.28 | 0.0748 | -0.176 | 0.193 | 0.0238 | -0.525 | 0.245 | -0.0866 | 0.274 | 0.513
Cn1cnc2c(F)c(Nc3ccc(Br)cc3Cl)c(C(=O)NOCCO)cc21 [AZD6244 (Selumetinib)] | 0.282 | -0.154 | -0.074 | -0.0961 | 0.0759 | -0.125 | -0.348 | 0.145 | 0.091 | 0.0644 | 0.164
COc1ncc(-c2ccc3nccc(-c4ccnnc4)c3c2)cc1NS(=O)(=O)c1ccc(F)cc1F | -0.778 | 0.43 | 0.0478 | -0.254 | -0.499 | 0.0783 | -0.33 | -0.305 | 0.123 | 0.192 | 0.18
CO[C@H]1C[C@@H]2CC[C@@H](C)[C@@](O)(O2)C(=O)C(=O)N2CCCC[C@H]2C(=O)O[C@H]([C@H](C)C[C@@H]2CC[C@@H](OP(C)(C)=O)[C@H](OC)C2)CC(=O)[C@H](C)/C=C(\C)[C@@H](O)[C@@H](OC)C(=O)[C@H](C)C[C@H](C)/C=C/C=C/C=C/1C [Deforolimus (MK-8669)] | 0.241 | -0.292 | -0.044 | 0.262 | 0.178 | -0.232 | 0.0405 | -0.0745 | 0.0613 | 0.151 | 0.142
